Test results as given in PubChem BioAssay (EPA / NIEHS).
Activity calls are given as the source filed them. How the source made its calls: active means hit-call score of the fitted dose curve at least 0.9, where 1 is the maximum; inactive means score below 0.9.

Columns and labels:
[1] = biological target: Bile acid receptor (Homo sapiens) (UniProt Q96RI1); assay: ATG_IR1_CIS: Attagene CIS-FACTORIAL HepG2 Assay for human Nuclear Receptor Subfamily 1 Group H Member 4 (NR1H4), IR1 submotif (AID 2282946); conditions: IR1 reporter transcription, actives raise or lower the signal
Chain of Bile acid receptor (Homo sapiens) (Q96RI1 whole entry, looked up): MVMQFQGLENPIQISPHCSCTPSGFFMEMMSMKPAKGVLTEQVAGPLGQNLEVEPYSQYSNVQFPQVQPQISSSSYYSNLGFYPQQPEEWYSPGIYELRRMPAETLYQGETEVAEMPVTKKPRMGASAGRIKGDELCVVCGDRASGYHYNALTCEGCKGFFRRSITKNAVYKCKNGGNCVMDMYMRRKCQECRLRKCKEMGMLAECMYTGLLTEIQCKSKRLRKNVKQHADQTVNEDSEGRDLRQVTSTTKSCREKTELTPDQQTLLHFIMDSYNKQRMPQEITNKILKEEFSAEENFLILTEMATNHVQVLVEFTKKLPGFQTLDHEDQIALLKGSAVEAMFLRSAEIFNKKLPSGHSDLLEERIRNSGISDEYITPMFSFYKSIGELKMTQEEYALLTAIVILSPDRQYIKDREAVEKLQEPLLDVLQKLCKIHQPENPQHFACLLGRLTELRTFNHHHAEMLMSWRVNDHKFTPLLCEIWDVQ
Outline: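 HepG2 cells transiently transfected with multiplexed cis-element reporter units read endogenous transcription factor activity. After 24 h compound exposure, reporter mRNA was quantified by RT-PCR, fluorescent labelling, HpaI digestion and capillary electrophoresis; bidirectional fitting versus DMSO baseline.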

[2] = ATG_GRE_CIS: Attagene CIS-FACTORIAL HepG2 Assay for human Glucocorticoid Response Elements (GRE) (AID 2282947); conditions: HepG2 GRE cis-reporter, Attagene multiplex mRNA; actives raise or lower the signal
Outline: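 Multiplexed cis-reporter mRNA induction, HepG2, 24 h post-dose. RT-PCR, FAM-labelled, HpaI-digested amplicons by CE. Bidirectional fit vs DMSO.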

[3] = ATG_ISRE_CIS: Attagene CIS-FACTORIAL HepG2 Assay for human Interferon Regulatory Factor 1 (IRF1) binding to an Interferon-Stimulated Response Element (ISRE) (AID 2282948); conditions: HepG2 ISRE cis-reporter (Attagene), mRNA transcription readout; actives raise or lower the signal
Outline: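 Multiplexed mRNA reporter readout in human liver HepG2 cells: cis-element-driven reporters transfected, compound added for 24 h, transcripts amplified, fluorescently labelled and sized by capillary electrophoresis; curve fitting bidirectional against DMSO.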

[4] = ATG_M_32_CIS: Attagene CIS-FACTORIAL HepG2 Assay for M32 Transcription Factor (Internal Marker) (AID 2282949); conditions: HepG2 Attagene cis-factorial M32 reporter, mRNA; actives raise or lower the signal;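 further: background control marker of the multiplexed CIS panel rather than a real target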
Outline: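 Transient MRTU transfection of HepG2; 24 h compound treatment; TriZol RNA, oligo(dT) RT, reporter PCR, 6-FAM primer extension, HpaI cut, CE. Gain/loss of signal vs DMSO.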

[5] = ATG_M_06_CIS: Attagene CIS-FACTORIAL HepG2 Assay for M06 Transcription Factor (Internal Marker) (AID 2282950); conditions: HepG2 Attagene CIS-FACTORIAL M06 internal marker reporter; actives raise or lower the signal
Outline: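 Steps: transfect HepG2 with multiplexed cis-element reporter constructs; dose chemical 24 h; extract RNA with DNase treatment; reverse-transcribe, PCR-amplify, 6-FAM label, HpaI digest; separate fragments by capillary electrophoresis. Activity fitted both directions versus DMSO.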

[6] = biological target: Hypoxia-inducible factor 1-alpha (Homo sapiens) (UniProt Q16665); assay: ATG_HIF1a_CIS: Attagene CIS-FACTORIAL HepG2 Assay for human Hypoxia Inducible Factor 1 (HIF1A) (AID 2282951); conditions: HepG2 Attagene cis-factorial HIF1a reporter transcription; actives raise or lower the signal
Chain of Hypoxia-inducible factor 1-alpha (Homo sapiens) (Q16665 whole entry, looked up): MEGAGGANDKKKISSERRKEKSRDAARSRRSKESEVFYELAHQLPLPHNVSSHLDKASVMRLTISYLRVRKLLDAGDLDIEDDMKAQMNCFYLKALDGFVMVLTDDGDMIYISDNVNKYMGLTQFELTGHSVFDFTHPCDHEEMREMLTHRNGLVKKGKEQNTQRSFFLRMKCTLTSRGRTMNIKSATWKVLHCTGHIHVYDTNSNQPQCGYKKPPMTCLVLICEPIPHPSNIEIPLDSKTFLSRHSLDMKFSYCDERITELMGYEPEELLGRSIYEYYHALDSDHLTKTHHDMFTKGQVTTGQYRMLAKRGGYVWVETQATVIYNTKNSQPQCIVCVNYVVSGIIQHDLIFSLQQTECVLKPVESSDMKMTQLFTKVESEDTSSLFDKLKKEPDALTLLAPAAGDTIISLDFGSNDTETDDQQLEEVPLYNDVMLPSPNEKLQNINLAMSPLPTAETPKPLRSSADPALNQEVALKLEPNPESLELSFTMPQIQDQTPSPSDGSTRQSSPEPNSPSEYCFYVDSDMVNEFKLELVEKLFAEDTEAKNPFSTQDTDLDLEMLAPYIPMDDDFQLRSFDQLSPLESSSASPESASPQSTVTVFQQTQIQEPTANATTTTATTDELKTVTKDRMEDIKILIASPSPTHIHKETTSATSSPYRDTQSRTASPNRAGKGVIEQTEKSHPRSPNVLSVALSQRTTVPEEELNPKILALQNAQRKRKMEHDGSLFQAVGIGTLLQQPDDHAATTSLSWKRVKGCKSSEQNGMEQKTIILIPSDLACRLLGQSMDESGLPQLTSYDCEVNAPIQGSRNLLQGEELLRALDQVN
Outline: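 Measures endogenous transcription-factor activity through cis-regulated reporter mRNA in HepG2. Cells dosed 24 h; transcripts quantified by RT-PCR with 6-FAM-labelled products separated by capillary electrophoresis; DMSO serves as negative control.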

[7] = biological target: Hepatocyte nuclear factor 6 (Homo sapiens) (UniProt Q9UBC0); assay: ATG_HNF6_CIS: Attagene CIS-FACTORIAL HepG2 Assay for human Hepatocyte Nuclear Factor 6 (HNF6) (AID 2282952); conditions: HepG2 Attagene cis-factorial HNF6 reporter transcription; actives raise or lower the signal
Chain of Hepatocyte nuclear factor 6 (Homo sapiens) (Q9UBC0 whole entry, looked up, the tested form may be a part): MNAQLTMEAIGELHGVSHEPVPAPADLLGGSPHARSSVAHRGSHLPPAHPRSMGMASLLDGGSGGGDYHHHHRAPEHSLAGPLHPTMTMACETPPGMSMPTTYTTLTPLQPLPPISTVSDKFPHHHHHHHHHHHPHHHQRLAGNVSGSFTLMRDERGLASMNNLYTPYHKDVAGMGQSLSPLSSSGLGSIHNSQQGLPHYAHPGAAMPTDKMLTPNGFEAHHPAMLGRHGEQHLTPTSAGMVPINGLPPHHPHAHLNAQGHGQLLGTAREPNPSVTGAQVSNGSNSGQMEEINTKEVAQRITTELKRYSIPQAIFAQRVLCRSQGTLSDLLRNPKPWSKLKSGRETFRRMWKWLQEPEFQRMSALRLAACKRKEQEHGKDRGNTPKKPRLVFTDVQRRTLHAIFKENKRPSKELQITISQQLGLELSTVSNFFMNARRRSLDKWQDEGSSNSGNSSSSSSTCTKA
Outline: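 Readout: fluorescent reporter-transcript fragments resolved by capillary electrophoresis after RT-PCR, reflecting endogenous factor activity in transfected HepG2. Exposure 24 h. Gain or loss of signal fitted bidirectionally against DMSO.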

[8] = biological target: Heat shock factor protein 1 (Homo sapiens) (UniProt Q00613); assay: ATG_HSE_CIS: Attagene CIS-FACTORIAL HepG2 Assay for human Heat Shock Transcription Factor 1 (HSE) (AID 2282953); conditions: HepG2 HSE cis-reporter, Attagene RNA transcription; actives raise or lower the signal
Chain of Heat shock factor protein 1 (Homo sapiens) (Q00613 whole entry, looked up, the tested form may be a part): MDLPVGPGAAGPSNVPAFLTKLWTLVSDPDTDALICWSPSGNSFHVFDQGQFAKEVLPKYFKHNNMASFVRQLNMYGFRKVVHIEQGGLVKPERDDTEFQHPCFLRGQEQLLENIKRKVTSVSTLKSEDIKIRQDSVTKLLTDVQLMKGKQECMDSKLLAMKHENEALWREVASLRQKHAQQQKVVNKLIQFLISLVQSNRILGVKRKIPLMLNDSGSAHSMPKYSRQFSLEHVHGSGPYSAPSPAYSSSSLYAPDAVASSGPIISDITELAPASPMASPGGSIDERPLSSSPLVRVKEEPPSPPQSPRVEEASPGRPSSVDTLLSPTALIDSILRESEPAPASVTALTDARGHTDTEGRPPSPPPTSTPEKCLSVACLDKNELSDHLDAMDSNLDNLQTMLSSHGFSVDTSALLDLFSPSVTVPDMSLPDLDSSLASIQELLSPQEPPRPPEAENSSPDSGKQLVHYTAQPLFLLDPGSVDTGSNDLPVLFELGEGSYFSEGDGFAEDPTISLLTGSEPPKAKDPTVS
Outline: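 Cells were transfected with cis-element-driven reporter constructs, dosed for 24 h, then total RNA was reverse-transcribed and reporter cDNA amplified, FAM-labelled and digested with HpaI. Fragments were resolved by capillary electrophoresis; gain or loss was fitted against DMSO.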

[9] = ATG_MRE_CIS: Attagene CIS-FACTORIAL HepG2 Assay for human Metal Responsive Element (MRE) (AID 2282954); conditions: HepG2 MRE cis-reporter transcription, Attagene multiplex; actives raise or lower the signal
Outline: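 Multiplexed cis-reporter assay in human HepG2 liver cells, 24 h incubation with test chemical. Reporter transcripts measured by RT-PCR and capillary electrophoresis; values from bidirectional curve fitting versus DMSO.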

[10] = ATG_PBREM_CIS: Attagene CIS-FACTORIAL HepG2 Assay for human Phenobarbital-responsive Enhancer Module (PBREM) (AID 2282955); conditions: HepG2 PBREM cis-reporter, Attagene multiplexed transcription; actives raise or lower the signal
Outline: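 Fluorescence of labelled reporter cDNA fragments, resolved by capillary electrophoresis, gives mRNA induction in transfected HepG2 cells treated for 24 h; DMSO serves as negative control and baseline.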

Row | Compound | outcome [1] | outcome [2] | outcome [3] | outcome [4] | outcome [5] | outcome [6] | outcome [7] | outcome [8] | outcome [9] | outcome [10] | AC50 [3] | AC50 [6] | AC50 [7] | AC50 [8] | AC50 [9] | AC50 [2] | AC50 [5] | AC50 [10]
1 | O=Cc1ccc(F)cc1 | inactive | inactive | inactive | inactive | inactive | inactive | inactive | inactive | inactive | – | – | – | – | – | – | – | – | –
2 | COc1ccc(OC)c(OC)c1 | inactive | inactive | inactive | inactive | inactive | inactive | inactive | inactive | inactive | inactive | – | – | – | – | – | – | – | –
3 | c1cc(C(c2ccc(OCC3CO3)cc2)c2ccc(OCC3CO3)cc2)ccc1OCC1CO1 (stereo unspecified) | inactive | inactive | – | inactive | inactive | – | – | – | – | – | 14.7 µM (active) | 56.4 µM (active) | 25.3 µM (active) | 12.5 µM (active) | 13.4 µM (active) | – | – | –
4 | CC(CCO)CCCC(C)(C)O (stereo unspecified) | inactive | inactive | inactive | inactive | inactive | inactive | inactive | inactive | – | – | – | – | – | – | – | – | – | –
5 | CC(=O)OCc1ccc2c(c1)OCO2 | inactive | inactive | inactive | inactive | inactive | inactive | inactive | inactive | inactive | inactive | – | – | – | – | – | – | – | –
6 | CCc1c(C)cc(N)c(CC)c1N | inactive | inactive | inactive | inactive | inactive | inactive | inactive | inactive | inactive | inactive | – | – | – | – | – | – | – | –
7 | Clc1cccc(Cl)n1 | inactive | inactive | inactive | inactive | inactive | inactive | inactive | inactive | – | inactive | – | – | – | – | – | – | – | –
8 | C=CC(C)(O)CCC=C(C)CCC=C(C)C (stereo unspecified) | inactive | – | – | inactive | – | – | – | – | – | – | 170 µM (active) | 170 µM (active) | 158 µM (active) | 163 µM (active) | 136 µM (active) | 100 µM (active) | 166 µM (active) | –
9 | CC(C)(N)CO | inactive | inactive | inactive | inactive | inactive | inactive | inactive | inactive | inactive | – | – | – | – | – | – | – | – | –
10 | O=C(O)c1snc(Cl)c1Cl | inactive | inactive | – | inactive | inactive | inactive | – | – | – | inactive | 136 µM (active) | – | 153 µM (active) | 158 µM (active) | 161 µM (active) | – | – | –
11 | CCC(C(=O)NC(N)=O)c1ccccc1 (stereo unspecified) | inactive | inactive | inactive | inactive | inactive | inactive | inactive | – | inactive | – | – | – | – | – | – | – | – | –
12 | Cc1c(Cl)c(=O)oc2cc(O)ccc12 | inactive | inactive | inactive | inactive | inactive | inactive | inactive | inactive | inactive | – | – | – | – | – | – | – | – | 37.3 µM (active)
